High-throughput results from PubChem.
Most compounds without a hit are left out; they make up all but 17% or so of the library.
DT40 TDP1 CPT: DT40-hTDP1 cell growth loss with CPT; chicken DT40 Tdp1-/-;hTDP1 cells + 20 nM CPT, ATP luminescence, 48 h; Potency, µM (doses to about 46.2 µM), for inactives: top-dose activity change, negative = growth inhibition, usual class: inhibitors; actives 12% (n = 420,000); also: % is scaled to controls: 0 for no effect and ±100 for the full control effect; nearly all actives have a fitted effect of over 55% in size
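Chicken DT40 Tdp1-/- cells stably complemented with human TDP1 were seeded at 400 cells/well in medium containing 20 nM camptothecin, exposed to pin-transferred compounds, and grown at 37 °C for at least 48 hr. Viability was read as ATP luminescence.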
HepG2 tox: kills HepG2 cells in TGF-b inhibitor counter-screen | HepG2 CAGA-GFP viability, ATP luminescence, 18 h | Potency, µM (doses to about 46.1 µM), for the others: at the highest dose activity change, negative = cytotoxicity, most hits filed as cytotoxic | actives 0.76% (n = 410,000)
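CellTiter-Glo luminescence gave cytotoxicity after 18 hours at 37 degrees C. The cells were HepG2 CAGA-GFP in 1% FBS DMEM, stimulated with 500 pg/mL TGF-beta after compound addition. %Activity was normalised to no-cell wells (complete cell-killing) and DMSO (no toxicity), and curves were fitted and classified.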
TGFb SMAD3 inh: blocks TGF-b signaling; HepG2 CAGA-GFP TGF-b/SMAD3 reporter, GFP fluorescence, 18 h; TGF-beta stimulated, 500 pg/mL final; Potency, µM (doses to about 46.1 µM), without a hit: top-dose activity, negative = inhibition, actives largely listed as inhibitors; actives 1.2% (n = 410,000); AID 588855; also: % is scaled to controls: 0 for no effect and ±100 for the full control effect; nearly all actives have a fitted effect of over 65% in size
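Using HEPG2 CAGA-GFP reporter cells at 1000 cells/well, we pinned test compounds, stimulated with recombinant TGF-beta (500 pg/mL final) and measured total well GFP after 18 h.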
HT1080NT lethal: kills 2HG-producing HT-1080-NT fibrosarcoma cells | Potency, µM (top dose mostly 46.1 µM), without a hit: at the top dose activity, negative = less viability, hits mostly cytotoxic | HT-1080-NT fibrosarcoma viability, CellTiter-Glo ATP luminescence, 48 h | actives 1.6% (n = 360,000);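 also: NT is the 2HG producing partner of a matched IDH1 knockdown line; 0% = DMSO-treated cells and -100% = media-only wells without cells; nearly all actives have a fitted effect of over 55% in size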
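Viability by CellTiter-Glo luminescence after 48 h compound exposure at 37C of HT-1080-NT cells (750/well, RPMI, 5% FBS). % activity scaled between DMSO wells and medium-only wells, then curve-fitted and categorized by curve class.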
DT40 TDP1 no CPT: qHTS for Inhibitors of human tyrosyl-DNA phosphodiesterase 1 (TDP1): qHTS in cells in absence of CPT | DT40 Tdp1-/- hTDP1 cells, no CPT, ATP luminescence, 48 h | Potency, µM (top dose mostly 46.2 µM), without a hit: top-dose activity change, negative = growth inhibition, usual class: inhibitors | actives 15% (n = 420,000) | AID 686978, 2013; also: % is scaled to controls: 0 for no effect and ±100 for the full control effect; nearly all actives have a fitted effect of over 55% in size
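Growth of hTDP1-complemented DT40 Tdp1-knockout cells is measured by ATP luminescence after at least 48 hr compound exposure at 37 °C, with DMSO substituting for the 20 nM CPT used in the parallel screen.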
HT1080 IDH1KD tx: HT-1080 IDH1 knockdown cell toxicity (counter line). HT-1080 IDH1 knockdown viability, ATP luminescence, 48 h. Potency, µM (series often up to 46.1 µM), for inactives: at the highest dose activity, negative = toxicity, usual class: cytotoxic. actives 2% (n = 360,000). AID 686971;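 also: 0% = DMSO wells and -100% = cell-free medium wells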
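Viability of IDH1-knockdown HT-1080 fibrosarcoma cells was assessed by CellTiter-Glo after 48 h at 37 °C with titrated compound; concentration-effect curves were classified by fit quality and response size.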
Active calls of the source: *; ? = inconclusive; · = not tested or not shown; [ ] = dose if it differs, or a comment. Calls follow the shape of the dose curve; as a rule, active = well fitted curve in the direction sought with a large enough effect; inconclusive = small, poorly fitted or top-dose-only effect, or another doubt; inactive = no such curve, though single readings can be large; an effect the other way counts as inactive or inconclusive. Potency is read from the fitted curve at half-maximal effect.

SMILES	DT40 TDP1 CPT	HepG2 tox	TGFb SMAD3 inh	HT1080NT lethal	DT40 TDP1 no CPT	HT1080 IDH1KD tx
CC(=O)Cn1c(N2CCC(Cc3ccccc3)CC2)nc2c1c(=O)[nH]c(=O)n2C	?	-5%	-1%	8%	16µM*	11%
Cc1ccc(S(=O)(=O)NCCC(=O)Nc2cccc(Cl)c2)cc1	-9%	11%	7%	8%	0%	6%
Cc1cc(Nc2cccc(C(=O)O)c2)n2ncnc2n1	18%	10%	8%	4%	14%	12%
COc1cccc(C(=O)OCC(=O)NC23CC4CC(CC(C4)C2)C3)c1	-11%	11%	3%	-1%	-8%	10%
CCOC(=O)c1nn(-c2ccc(F)cc2)cc1O	13%	19%	-2%	?	11%	15%
CCc1cccc(NC(=O)CN(c2ccc(OC)cc2)S(=O)(=O)c2c(C)n[nH]c2C)c1	-26%	-10%	0%	-2%	-20%	-12%
Cc1oc(-c2ccccc2NC(=O)C2CCC2)nc1CNC(=O)c1ccc2ccccc2c1	2%[9.04 µM]	·	·	·	-9%	·
CC(=O)Nc1ccccc1OCC(=O)NC(C)c1ccccc1 (configuration not stated)	-24%	-18%	5%	14%	-17%	-3%
CCCCN(C)S(=O)(=O)c1cc(-c2nnc3c4ccccc4c(C)nn23)ccc1C	3.7µM*	147%	157%	·	7.3µM*	·
Cc1ccc(NC(=O)CCc2nnc3n(CC(C)C)c(=O)c4ccccc4n23)cc1C	26µM*	-1%	-17%	·	23µM*	·
O=C(COC(=O)/C=C/C(=O)OCC(=O)NC12CC3CC(CC(C3)C1)C2)NC12CC3CC(CC(C3)C1)C2	13µM*	-45%	0%	?	15µM*	?
CCCCCC(=O)Nc1ccc(NC(=O)c2cc3ccccc3o2)c(OC)c1	6.5µM*	-21%	-14%	·	4.6µM*	·
CCNC(=O)COC(=O)CCC(=O)c1ccc(F)cc1	-7%	5%	2%	2%	10%	3%
Cc1cc(/C=C(\C#N)C(=O)Nc2ccccc2)c(C)n1-c1ccc(C(=O)O)cc1	-24%	-56%	-4%	1%	-11%	-2%
CN(Cc1cccc(Cl)c1Cl)C(=O)c1cc(S(=O)(=O)N2CCOCC2)ccc1F	16µM*	-10%	-3%	-12%	21µM*	-2%
CC(=O)c1cccc(NCC(=O)Nc2cc(S(=O)(=O)N3CCCCC3)ccc2C)c1	16µM*	-15%	-4%	0%	?	-6%
O=C(CN1C(=O)/C(=C/c2cccc(Br)c2)SC1=S)N1CCCC1	3.3µM*	-3%	-25%	3%	9.2µM*	4%
Cc1ccc(C2CC(=O)N(Cc3ccc(F)cc3)c3c2c(C)nn3-c2nc(C)cc(C)n2)cc1 (configuration not stated)	?	-36%	-25%	·	?	·
COc1cc(Nc2ccc(S(N)(=O)=O)cc2)c([N+](=O)[O-])nc1[N+](=O)[O-]	16µM*	-12%	?	0%	?	5%
Cc1ccc(S(=O)(=O)N[C@H](C(=O)OCC(=O)NC(=O)C2CCCCC2)C(C)C)cc1	2%	2%	-1%	0%	-2%	-1%
O=C(Nc1ccccc1)OC1CCCCc2cccnc21 (configuration not stated)	6%	16%	-7%	2%	?	-6%
Cc1n[nH]c(C)c1C(=O)CC1(O)C(=O)N(Cc2ccccc2)c2ccc(Br)cc21 (configuration not stated)	?	1%	-1%	-11%	?	-4%
COc1ccc(C(=O)c2[nH]c(N)c(C(=O)NCCc3c[nH]c4ccccc34)c2-c2ccc(Br)cc2)cc1	?	·	·	?	21µM*	?
CCOC(=O)N1CCN(C(=O)Cc2ccc(Cl)cc2)CC1	0%	-29%	?	3%	-12%	0%
Cc1ccc(C2CC(=O)Nc3cc4c(cc32)OCCO4)cc1Br (configuration not stated)	18µM*	-38%	13µM*	·	16µM*	·
SMILES	DT40 TDP1 CPT	HepG2 tox	TGFb SMAD3 inh	HT1080NT lethal	DT40 TDP1 no CPT	HT1080 IDH1KD tx
Cc1cccc2c1-c1sc(C(=O)NCCCN3CCN(c4cccc(Cl)c4)CC3)cc1CO2	23µM*	-86%	13µM*	·	?	·
Cc1ccc(C(=O)N(CC(=O)NC2CCCC2)c2ccccc2F)s1	-21%	-4%	-6%	11%	?	3%
Cc1nc2ccn(Cc3cccnc3)c(=O)c2cc1C(=O)NCc1ccc(Cl)cc1	?	1%	-9%	·	?	·
Fc1ccccc1C(c1nnnn1C1CCCC1)N1CCN(Cc2ccccc2)CC1 (configuration not stated)	21µM*	-2%	-1%	1%	12µM*	8%
Cc1ccc(C(=O)Nc2cccc3ccccc23)o1	?	-27%	7%	12%	?	13%
COc1ccc(N=C2NN=C(c3ccc4c(c3)OCCO4)CS2)cc1	21µM*	13%	?	-17%	26µM*	-1%
NCCNc1ccc([N+](=O)[O-])c(NC2CC2)c1	?	-5%	-12%	-6%	?	-2%
Cc1nc(-c2ccc(S(=O)(=O)NCc3ccccc3Cl)cc2)co1	?	-22%	-8%	·	?	·
COCC1CCCN(Cc2cn(Cc3ccccc3)nc2-c2cc3ccccc3o2)C1 (configuration not stated)	26µM*	-24%	13µM*	?	?	16µM*
CCNc1ncc2ncc(=O)n(C)c2n1	?	·	·	·	-29%	·
Cc1cc(C)cc(NC(=O)C(OC(=O)c2sccc2C)c2ccccc2)c1 (configuration not stated)	-21%	-1%	0%	10%	?	9%
CCCOc1ccc(/C=N/Nc2ccc(C(=O)O)cc2)c(OCCC)c1	?	1%	0%	-21%	-21%	?
CC(=O)Nc1ccc(NC(=O)c2cc(-n3cnnc3)ccc2Cl)cc1	2%	-10%	9%	2%	1%	8%
Cc1cc(NC(=O)C2CCCC2)n(-c2nc3ccccc3[nH]2)n1	18µM*	-23%	-1%	7.9µM*	?	4µM*
